TexasRed fluor: counter-screen for TRb-SRC2 inhibitors: fluorescence interference; Potency, µM (doses to about 106 µM); TRb/SRC2 Texas Red total fluorescence interference; hit rate 0.29% among 280,000; active = well fitted curve in either direction with a large enough effect; inconclusive = small, poorly fitted or top-dose-only effect
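Human TRβ ligand-binding domain (0.6 uM) and Texas Red SRC2 peptide (20 nM) in Tris buffer with 1 uM T3 and 5% DMSO were incubated with pinned compound for 5 hr at ambient temperature. Total fluorescence was computed as S + 2P (555/632 nm).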
RECQ1 inh-1: inhibitors of human RECQ1 DNA helicase; hit rate 0.54% among 240,000; Potency, µM (top dose mostly 57.3 µM), most hits filed as inhibitors; RECQ1 DNA unwinding, red fluorescence kinetic read; AID 2549; also: nearly all actives have a fitted effect of over 30% in size
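RECQ1T1 50 nM; forked duplex (20 bp + 30-nt ss tails) 200 nM, ATP 2 mM final; pH 8.0, 2 mM MgCl2, 2.5 ug/ml poly(dI-dC); 15 min compound preincubation; discontinuous kinetic read over 2 h at RT.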
BLM helicase inh: Bloom syndrome helicase (human) inhibition | Potency, µM (titrated, usually from 56.1 µM), most hits filed as inhibitors | AID 2528 | recombinant BLM DNA unwinding, fluorescence dequenching | hit rate 0.2% among 350,000 | P54132; also: nearly all actives have a fitted effect of over 35% in size
Target sequence (P54132 whole entry, looked up): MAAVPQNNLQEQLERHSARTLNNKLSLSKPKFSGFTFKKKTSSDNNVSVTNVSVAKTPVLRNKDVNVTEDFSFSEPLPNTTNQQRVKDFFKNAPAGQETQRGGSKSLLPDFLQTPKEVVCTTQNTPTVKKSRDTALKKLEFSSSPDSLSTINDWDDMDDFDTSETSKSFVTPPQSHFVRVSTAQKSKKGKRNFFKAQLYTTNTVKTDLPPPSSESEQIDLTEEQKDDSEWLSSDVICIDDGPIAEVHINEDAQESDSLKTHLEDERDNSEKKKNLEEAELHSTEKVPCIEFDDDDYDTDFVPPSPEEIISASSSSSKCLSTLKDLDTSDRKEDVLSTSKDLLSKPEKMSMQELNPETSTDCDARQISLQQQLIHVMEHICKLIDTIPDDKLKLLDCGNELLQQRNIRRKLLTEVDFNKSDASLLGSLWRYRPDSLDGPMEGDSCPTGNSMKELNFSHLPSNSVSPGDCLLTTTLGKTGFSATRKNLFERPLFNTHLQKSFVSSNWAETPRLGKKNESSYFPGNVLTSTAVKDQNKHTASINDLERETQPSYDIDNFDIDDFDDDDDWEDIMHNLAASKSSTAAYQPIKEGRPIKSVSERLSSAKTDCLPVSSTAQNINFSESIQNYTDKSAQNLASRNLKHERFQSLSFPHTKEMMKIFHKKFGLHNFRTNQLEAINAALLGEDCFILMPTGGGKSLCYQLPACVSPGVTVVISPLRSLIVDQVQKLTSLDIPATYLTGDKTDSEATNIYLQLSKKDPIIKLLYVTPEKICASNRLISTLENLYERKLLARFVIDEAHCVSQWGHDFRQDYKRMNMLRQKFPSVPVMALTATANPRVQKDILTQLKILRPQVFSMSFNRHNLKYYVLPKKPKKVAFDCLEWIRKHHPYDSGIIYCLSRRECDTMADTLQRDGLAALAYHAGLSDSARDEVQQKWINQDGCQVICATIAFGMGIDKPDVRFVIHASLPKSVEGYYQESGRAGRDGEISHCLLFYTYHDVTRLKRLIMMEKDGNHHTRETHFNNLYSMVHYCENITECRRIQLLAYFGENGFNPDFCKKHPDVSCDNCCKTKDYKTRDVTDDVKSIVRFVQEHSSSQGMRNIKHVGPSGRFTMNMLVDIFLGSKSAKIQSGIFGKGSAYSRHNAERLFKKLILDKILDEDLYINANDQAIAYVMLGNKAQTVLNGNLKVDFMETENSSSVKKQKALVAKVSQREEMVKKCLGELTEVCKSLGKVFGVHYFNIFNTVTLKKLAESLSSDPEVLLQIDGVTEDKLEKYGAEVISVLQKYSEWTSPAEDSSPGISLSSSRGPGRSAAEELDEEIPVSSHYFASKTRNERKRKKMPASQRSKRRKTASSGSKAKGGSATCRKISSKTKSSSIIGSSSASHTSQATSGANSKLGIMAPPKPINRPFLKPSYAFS
TRb SRC2 PPI: TRbeta-SRC2 interaction inhibition. TRbeta-SRC2 peptide binding, fluorescence polarization; receptor liganded with 1 µM T3. hit rate 0.065% among 280,000. AID 1469. P10828. Potency, µM (doses to about 106 µM), actives largely listed as inhibitors; also: nearly all actives have a fitted effect of over 50% in size
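Compounds were added to 0.6 uM TRb ligand-binding domain and 20 nM Texas Red-labeled SRC2 peptide in Tris buffer containing 1 uM T3, incubated 5 hr at ambient temperature, then read by fluorescence polarization.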
RECQ1 conf: confirmation of human RECQ1 helicase inhibitors; Potency, µM (top dose mostly 229 µM), hits mostly inhibitors; shares compounds with RECQ1 inh-1; hit rate 28% among 610; AID 2708; RECQ1 helicase DNA unwinding, fluorescence; also: nearly all actives have a fitted effect of over 45% in size
ADP FP counter: ADP displacement flagged in RECQ1 inhibitor counter-screen; shares compounds with RECQ1 inh-1; ADP fluorescence polarization displacement counterscreen; Potency, µM (series often up to 228 µM), usual class: inhibitors; hit rate 27% among 530; AID 2711; also: nearly all actives have a fitted effect of over 45% in size
RECQ1 inh-2: confirmation of human RECQ1 helicase inhibitors. shares compounds with RECQ1 inh-1. recombinant RECQ1 DNA unwinding, red fluorescence. Potency, µM (titrated, usually from 119 µM), usual class: inhibitors. hit rate 15% among 1,100. AID 504841; also: nearly all actives have a fitted effect of over 50% in size
Of the large screens only hits and unclear results are named; the others gave an inactive call (follow-up assays come after a bar, where shown); [ ] = another dose, or the depositor's remark. Sampled rows, rich in hits. Any-hit rate of the full collection: about 0.64%. Unless noted, calls follow the shape of the dose curve; as a rule, active = well fitted curve in the direction sought with a large enough effect; inconclusive = small, poorly fitted or top-dose-only effect, or another doubt; inactive = no such curve, though single readings can be large; an effect the other way counts as inactive or inconclusive.

CCc1ccc(OCC(=O)NCC(c2ccc(OC)cc2)N2CCOCC2)cc1 (centres undefined)	none (no result: RECQ1 inh-1)
Cc1ccc2nc(C)cc(C(=O)OCC(=O)Nc3c(C)n(C)n(-c4ccccc4)c3=O)c2c1	none
COc1ccc(C2/C=C\CN(C(=O)C3CC3)C(Cc3ccccc3)C(=O)N2Cc2ccc(F)cc2)cc1 (centres undefined)	none
CC1=NN(c2ccc(Cl)cc2)C(=O)C1	none
O=C(Cn1cc[n+](CC(=O)c2ccc(Cl)cc2Cl)c1)c1ccc(Cl)cc1Cl	none
Cc1cccc(-c2nnc(C3CCN(S(=O)(=O)c4cccc(Cl)c4)CC3)o2)c1	none (no result: RECQ1 inh-1)
N#Cc1cccc(-c2ccc3ncnc(NCCN4CCOCC4)c3c2)c1	none (no result: TexasRed fluor, TRb SRC2 PPI)
Nc1cccc2c(=O)[nH]ccc12	RECQ1 inh-1 20µM | RECQ1 conf inconclusive | ADP FP counter 50µM
Cc1c(NC(=O)COc2ncnc3ccccc23)c(=O)n(-c2ccccc2)n1C	none
CCc1ccc(CNc2ncnc3onc(-c4ccc(Cl)cc4)c23)cc1	none (no result: RECQ1 inh-1)
O=C(NN1C(=O)/C(=C/C=C/c2ccco2)SC1=S)c1ccccc1O	TexasRed fluor inconclusive, RECQ1 inh-1 2.5µM, BLM helicase inh inconclusive | RECQ1 conf 13µM | ADP FP counter 14µM
COn1c(SCc2ccccc2)nc2ccccc2c1=O	none
O=C1S/C(=C\C=C\c2ccco2)C(=O)N1c1ccccc1	RECQ1 inh-1 inconclusive | RECQ1 inh-2 inactive
O=C(C1=NN[C@@H]2C(=O)N(c3cccc(C(F)(F)F)c3)C(=O)[C@H]12)C(c1ccccc1)c1ccccc1	RECQ1 inh-1 28µM | RECQ1 inh-2 inactive
O=C(NC(Cc1ccccc1)C(=O)O)/C(=C/c1ccccc1)NC(=O)c1cccc(Br)c1 (centres undefined)	none | RECQ1 conf inactive | ADP FP counter inconclusive
O=C(COC(=O)Cc1ccccc1F)Nc1cccc(S(=O)(=O)NC2=NCCCCC2)c1	RECQ1 inh-1 1µM | RECQ1 conf inactive | ADP FP counter inactive | RECQ1 inh-2 inactive
C=C[C@@H]1CN2CC[C@@H]1C[C@@H]2[C@H](O)c1ccnc2ccc(OC)cc12	none (no result: TexasRed fluor, BLM helicase inh)
N=C1/C(=C\c2ccc(-c3cccc(C(=O)O)c3)o2)C(=O)N=C2SC=C(c3ccccc3)N12	RECQ1 inh-1 inconclusive | RECQ1 inh-2 inconclusive
CCOC(=O)c1cc(-c2ccc(OC)cc2)nn1-c1ccccc1C(=O)O	RECQ1 inh-1 7.9µM | RECQ1 conf inconclusive | ADP FP counter inactive | RECQ1 inh-2 inconclusive
CCCS(=O)(=O)c1ncc(Cl)c(C(=O)N2CCN(c3ccc(OC)cc3)CC2)n1	none (no result: RECQ1 inh-1)
CCc1nnc(NS(=O)(=O)c2ccc(NC(=S)NC(=O)/C=C/c3ccc(C(C)C)cc3)cc2)s1	RECQ1 inh-1 inconclusive | RECQ1 inh-2 inconclusive
CC(C)C[C@H](NC(=O)[C@H](Cc1c[nH]c2ccccc12)NC(=O)[C@H](CCCCN)NC(=O)CNC(=O)[C@H](CC(C)C)NC(=O)[C@H](CO)NC(=O)[C@@H](N)Cc1cnc[nH]1)C(=O)NCC(=O)N[C@@H](Cc1cnc[nH]1)C(=O)N1CCC[C@H]1C(=O)N[C@@H](CC(=O)O)C(=O)N[C@@H](CCCCN)C(=O)N[C@@H](Cc1ccccc1)C(=O)O	none
O=C1CSC(=S)N1c1ccc(F)cc1	none (no result: TexasRed fluor, RECQ1 inh-1, TRb SRC2 PPI)
CC(C)c1cc(C(=O)Nc2sc3c(c2C#N)CCC3)no1	none
Fc1ccc(-n2cc(-c3ccccc3)c3c(NC4CCCCC4)ncnc32)cc1	none (no result: RECQ1 inh-1)
O=C(Nc1nnc(S(=O)(=O)N2CCCC2)s1)c1ccc(F)cc1	none (no result: RECQ1 inh-1)
O=C(NCCCO)c1ccc2nc(-c3ccco3)c(-c3ccco3)nc2c1	TexasRed fluor inconclusive, RECQ1 inh-1 inconclusive | RECQ1 inh-2 inactive
CCOC(=O)c1cc(-c2ccccc2)n(CCCC(=O)Nc2ccccc2C)c1C	none (no result: RECQ1 inh-1)
O=C(O)CC(NC(=O)COc1ccc(Cl)cc1Cl)C(=O)O (centres undefined)	none | RECQ1 conf inactive | ADP FP counter inactive
COc1ccc(/C=C(\NC(=O)c2ccc(OC)cc2)C(=O)NC(CCSC)C(=O)O)cc1 (centres undefined)	none | RECQ1 conf inactive | ADP FP counter inactive
CSc1ccc(/C=C(/Sc2nnc(-c3ccccc3)o2)C(=O)O)cc1	none | RECQ1 conf inactive | ADP FP counter inactive
COc1ccc(Cn2c(SCC(=O)N3CCN(c4ccc(F)cc4)CC3)nc3ccccc32)cc1	none (no result: RECQ1 inh-1)
Cc1ccc(C)c(Cn2c3ccccc3c3cnn(CC(=O)NCc4ccccc4)c(=O)c32)c1	none (no result: RECQ1 inh-1)
Cc1c(C2=CCN(S(=O)(=O)c3ccc(Br)cc3)CC2)c2ccccc2n1C	TexasRed fluor 28µM[fluorescent], RECQ1 inh-1 35µM, TRb SRC2 PPI inconclusive | RECQ1 conf 50µM | RECQ1 inh-2 45µM
CCNC(=O)COC(=O)c1cc(-c2ccco2)nc2ccccc12	RECQ1 inh-1 28µM, BLM helicase inh inconclusive | RECQ1 inh-2 inconclusive
O=C(O)c1cc(-c2cc3ccccc3o2)nn1-c1ccccc1	none
O=C1C=C(O)C(n2cncn2)C(c2ccc3c(c2)OCO3)C1 (centres undefined)	RECQ1 inh-1 inconclusive | RECQ1 inh-2 inactive
COc1ccc(S(=O)(=O)NCCSCc2ccco2)cc1	RECQ1 inh-1 inconclusive | RECQ1 inh-2 inactive
O=C(Nc1cccc(S(=O)(=O)NC2=NCCC2)c1)c1cc(-c2ccco2)nc2ccccc12	TexasRed fluor inconclusive, RECQ1 inh-1 11µM, BLM helicase inh 10µM | RECQ1 conf 14µM | ADP FP counter 40µM | RECQ1 inh-2 inconclusive
O=C1CC(Nc2ccc(N3CCOCC3)cc2)C(=O)N1c1cccc(C(F)(F)F)c1 (centres undefined)	RECQ1 inh-1 inconclusive | RECQ1 inh-2 inactive
C=CCc1cccc(/C=N/NC(=O)CN2CCN(Cc3ccccc3)CC2)c1O	RECQ1 inh-1 22µM | RECQ1 conf inconclusive | ADP FP counter 11µM
COc1ccccc1CNc1ncnc2onc(-c3ccc(Cl)cc3)c12	none (no result: RECQ1 inh-1)
O=C1c2ccccc2C(=O)N1CC1c2ccccc2CCN1S(=O)(=O)c1cnc[nH]1 (centres undefined)	none
CCn1c(SC(C)C(=O)O)nc2sc3c(c2c1=O)CCC3 (centres undefined)	RECQ1 inh-1 inconclusive | RECQ1 inh-2 inconclusive
CCCc1nc2ccccc2c(C(=O)OCC(=O)Nc2c(C)n(C)n(-c3ccccc3)c2=O)c1CC	none | RECQ1 conf inactive | ADP FP counter inactive
Cc1c(NC(=O)COC(=O)c2cc(-c3cccc4ccccc34)nc3ccccc23)c(=O)n(-c2ccccc2)n1C	RECQ1 inh-1 inconclusive, TRb SRC2 PPI inconclusive | RECQ1 inh-2 inconclusive
O=c1oc(=O)c2cc3c(=O)oc(=O)c3cc12	none (no result: RECQ1 inh-1, BLM helicase inh)
CC1=NN(c2ccc(N)cc2)C(=O)C1	RECQ1 inh-1 inconclusive | RECQ1 inh-2 inactive
CCc1nnc(NS(=O)(=O)c2ccc(NC(=S)NC(=O)/C=C/c3ccccc3)cc2)s1	RECQ1 inh-1 inconclusive | RECQ1 inh-2 inconclusive
Cc1cc(C)n2nc(C(=O)OCC(=O)c3cc(C)n(C)c3C)nc2n1	RECQ1 inh-1 inconclusive | RECQ1 inh-2 inconclusive
COc1ccccc1-n1cnnc1SCC(=O)c1cc(C)n(Cc2cccs2)c1C	RECQ1 inh-1 inconclusive | RECQ1 inh-2 inactive
COC(=O)Cn1cccc1C(=O)c1ccccc1	none

High-throughput results from PubChem.
